Each molecule was assayed against NAD(+) hydrolase SARM1 (Homo sapiens) (UniProt Q6SZW1) (assay: blocking NAD cleavage by SARM1 SAM-TIR – cell lysate, NAD-Glo luminescence (AID 1508614;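 further: higher remaining NAD means stronger inhibition of SARM1 NADase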)). Conditions: SAM-TIR HEK293T lysate NADase, at 1 µM, hits give high values;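 active means compound whose remaining NAD level is above about 45 nM (limit read from the data); inactive means the rest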.
Sequence of NAD(+) hydrolase SARM1 (Homo sapiens) (Q6SZW1 whole entry, looked up): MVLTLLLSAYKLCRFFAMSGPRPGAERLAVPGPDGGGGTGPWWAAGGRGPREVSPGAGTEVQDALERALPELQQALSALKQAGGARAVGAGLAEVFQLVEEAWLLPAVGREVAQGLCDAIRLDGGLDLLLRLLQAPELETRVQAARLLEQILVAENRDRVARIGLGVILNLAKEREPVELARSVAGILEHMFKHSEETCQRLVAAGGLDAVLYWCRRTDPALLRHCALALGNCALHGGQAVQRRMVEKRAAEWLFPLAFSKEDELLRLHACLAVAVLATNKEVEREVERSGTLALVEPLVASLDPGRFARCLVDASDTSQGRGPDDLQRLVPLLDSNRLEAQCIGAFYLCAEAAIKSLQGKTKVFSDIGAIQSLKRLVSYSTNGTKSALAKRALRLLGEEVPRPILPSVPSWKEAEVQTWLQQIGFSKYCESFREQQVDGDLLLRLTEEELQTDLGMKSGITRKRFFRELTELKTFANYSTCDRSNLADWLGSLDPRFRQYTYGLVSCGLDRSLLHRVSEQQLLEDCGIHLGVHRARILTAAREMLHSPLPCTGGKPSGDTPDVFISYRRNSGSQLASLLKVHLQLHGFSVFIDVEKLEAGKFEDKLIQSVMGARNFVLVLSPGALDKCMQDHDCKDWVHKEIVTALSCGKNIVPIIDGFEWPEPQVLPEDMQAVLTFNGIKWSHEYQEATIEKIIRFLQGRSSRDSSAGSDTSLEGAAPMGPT

Remaining NAD, inactive:
CO[C@H]1C[C@H](O[C@@H]2/C(C)=C\C[C@@H]3C[C@@H](C[C@]4(C=C[C@H](C)[C@@H](C(C)C)O4)O3)OC(=O)[C@@H]3C=C(C)[C@@H](O)[C@H]4OC/C(=C/C=C\[C@@H]2C)[C@]43O)O[C@@H](C)[C@H]1O[C@H]1C[C@@H](OC)[C@H](NC(C)=O)[C@H](C)O1 10 nM
Cc1ncc(COP(=O)([O-])[O-])c(CN(CCN(CC(=O)[O-])Cc2c(COP(=O)([O-])[O-])cnc(C)c2[O-])CC(=O)[O-])c1[O-].[H+].[H+].[H+].[Mn+2].[Na+].[Na+].[Na+] 10 nM
Cn1c2ncnc-2c(O)n(C)c1=O 10 nM
Cc1ccc2c(Br)cc(Br)c(OC(=O)c3ccccc3)c2n1 10 nM
C=C(C)[C@H]1CC=C(C)CC1 10 nM
CCCCCCCCCCCCCCCC(=O)OC[C@H](O)[C@H]1OC(=O)C(O)=C1O 10 nM
CO/N=C(\C(=O)N[C@@H]1C(=O)N2C(C(=O)O)=C(CSc3nnnn3C)CS[C@H]12)c1csc(N)n1 10 nM
Cc1cc2nc3c(=O)[nH]c(=O)nc-3n(C[C@H](O)[C@H](O)[C@H](O)COP(=O)(O)O)c2cc1C 10 nM
O=C(O)C1=C(CSc2nnnn2CS(=O)(=O)O)CS[C@@H]2[C@H](NC(=O)[C@H](O)c3ccccc3)C(=O)N12 10 nM
COc1cc(/C=C/C(=O)N2CCCCCCC2)cc(OC)c1OC 10 nM
CC1/C=C/C=C/C=C/C=C/C=C/C=C/C=C/C(OC2O[C@H](C)[C@@H](O)[C@H](N)[C@@H]2O)CC(O)C(C(=O)O)C(O)CC(=O)CC(O)CC(O)CC(O)CC(=O)CCCC(=O)CC(=O)OC1C(C)CC(C)C(O)CC(=O)c1ccc(N)cc1 (stereo partly specified) 10 nM

— PubChem BioAssay
